For 39 molecules, viability results are on record in PubChem BioAssay.

In general, viability refers to a read-out of living cells in per cent, often relative to untreated cells.

The nature of this experiment: MRP1 drug-resistance reversers in H69AR cells – cell-based, doxorubicin co-treatment, pilot screen (AID 601). To be noted: H69AR cells + 2 uM doxorubicin, CellTiter-Glo, 72 h; measured here: viability with 2 uM doxorubicin; at 10 µM; stronger effect = lower value. (In ATP-based viability assays light output follows the ATP content of the culture.)
On to `CC(C)(C)OC(=O)N1CC=C2C(C#N)=C(N)C(C#N)(C#N)[C@H](c3cccnc3)[C@H]2C1`, for which the viability was determined as 98.7%.
The value for `COc1cccc(N(C(=O)c2ccco2)C(C(=O)NC2CCCC2)c2ccc(N(C)C)cc2)c1` (centres undefined) was 77.2%.
Regarding `CCOC(=O)C1(C(=O)OCC)C(c2ccccc2)CC(O)N1C(C)=O` (centres undefined), the viability worked out at 80%.
With `Cc1cccc(NC(=O)c2cnc3sccn3c2=O)n1` the figure was 92.2%; with `CCCn1c(SCC(=O)Nc2nnc(-c3ccccc3)s2)nnc1-c1ccccn1`, 96.8%; with `COc1ccc(-c2c3c(=O)n(C)c(=O)n(C)c3cn2-c2cccc(OC)c2)cc1`, 93.2%.
The value for `CCOC(=O)C1CCN(Cc2ccc(C(=O)OC)cc2)CC1` was 83.2%; that for `O=C1c2ccccc2C(Nc2ccc3c(c2)OCCO3)N1Cc1ccco1` (centres undefined) was 103%; that for `COc1cc(/C=N/n2c(C)nnc2C)cc(OC)c1OC` was 83.6%.
The value for `Cc1cccc(N(C)C(=O)c2cc3cc4ccc(C)cc4nc3o2)c1` was 48.8%.
For the molecule `Cc1cc(NC(=O)CSc2nccn2-c2ccc(Cl)cc2)no1`, the viability amounted to 78.1%.
With `Cc1ccc2[nH]c(=O)c(CN(CCCO)S(=O)(=O)c3c(C)ccc4nsnc34)cc2c1` the figure was 92.8%.
Turning to `Cc1ccc(S(=O)(=O)C2(C(=O)N3CCCCCC3)CC2)cc1`, the viability stood at 105%.
With `COc1cc(CN2CCSCC2)cc(OC)c1OC` the figure was 87.7%; with `CCOc1ccc(-c2nc(S(=O)(=O)c3ccccc3)c(NCc3cccnc3)o2)cc1`, 91.4%.
With `CC(=O)Nc1ccc(NS(=O)(=O)c2ccc(Cl)c(C(=O)O)c2)cc1` the figure was 92.8%; with `CC(=O)CCc1ccc(OCCCCn2cncn2)cc1`, 89.6%.
Turning to `CCCC(=O)Nc1ccc(NC(=O)c2ccccc2OC)cn1`, the viability amounted to 86.9%.
The value for `CCOC(=O)c1[nH]c(C)c(C(=O)Nc2ccccc2F)c1C` was 67.1%; that for `COc1ccccc1C(=O)N1CCN(CCc2ccccc2)CC1` was 99.2%; that for `CCN1CCN(c2c(Cl)cccc2NC(=O)c2ccc3c(c2)OCCO3)CC1` was 80.4%.
Regarding `COc1ccccc1NS(=O)(=O)c1ccc(OC)c(OC)c1`, the viability came out at 103%.
With `CN(C(=O)c1ccc(S(=O)(=O)NC2CCCC2)cc1)C1CCCCC1` the figure was 92.3%; with `C/C(N)=C(/C#N)C(=O)COC(=O)c1cc(S(=O)(=O)N2CCCCC2)ccc1C`, 94.8%.
The value for `CC(=O)Nc1ccc(-c2cc3ccccc3o2)cc1` was 83.9%; that for `CCN(CC)S(=O)(=O)c1ccc2oc(C(=O)O)c(C)c2c1` was 92.2%.
With `CCn1c(=O)cc(SCC(=O)Nc2ccc3c(c2)OCO3)c2ccccc21` the figure was 84.4%; with `CN(C(=O)c1ccncc1)C1CC(C)(C)N(O)C(C)(C)C1`, 94.2%; with `CCCC(=O)Nc1ccccc1NC(=O)CN(C)S(=O)(=O)c1ccc(C)cc1`, 89.6%.
For `Cn1c(=O)cc(OCC(=O)NCCCN2CCN(Cc3ccccc3)CC2)c2ccccc21`, the viability came out at 84.8%.
The value for `CCNC(=O)C1CC(=O)N(Cc2ccc3c(c2)OCO3)C(=Nc2ccc(OCC)cc2)S1` (centres undefined) was 63.1%.
With `Cc1cc(-c2ccccc2)nc2cc(C(N)=O)nn12` the figure was 87.1%; with `Cc1ccc(C)c(-n2c(Cc3cc(=O)[nH]c(=O)[nH]3)nnc2SCC(=O)NCc2ccco2)c1`, 89%.
Turning to `Cn1c(C(=O)NCCC2=CCCCC2)cc2c(=O)n3ccccc3nc21`, the viability came out at 80.4%.
With `O=C1CCC(c2ccccc2)N1C(=O)c1cccnc1` (centres undefined) the figure was 90.2%; with `Cc1ccc(-n2nnnc2SCC(=O)N2CCc3ccccc3C2)cc1`, 90.8%.
With `COC(=O)c1oc2ccc(OC)cc2c1N` the figure was 86.2%.
With `O=C(C1CCC(CNS(=O)(=O)c2cccc3cccnc23)CC1)N1CCCC1` (centres undefined) the figure was 96.6%; with `FC(F)(F)C(F)(F)C(F)(F)c1nnc2ccc(N3CCOCC3)nn12`, 83.9%.
